Reference: the supplement of paper PMC11172423

System: Madurella mycetomatis MM55
Test: growth relative to untreated control; higher = less inhibition, active = 20 or less
Conditions: 25 µM
Experimental: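 Hyphal fragments of M. mycetomatis MM55 or F. senegalensis CBS197.79 in RPMI 1640/MOPS were exposed to each MMV COVID Box or Global Health Priority Box compound at 100 or 25 µM for 7 days at 37 °C. Viability was read with MTS (490 nm, M. mycetomatis) or resazurin (600 nm, F. senegalensis), background-corrected with a medium-only control and expressed as % growth relative to the untreated growth control. Inhibition of more than 80% was taken as growth inhibition.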

SMILES | growth
O=C(NCCN1CCCC1)c1ccc(Nc2nccc(-c3ccc(Cl)cc3)n2)cc1 | 50.5% (inactive)
CCN(CC)C(=O)/C(C#N)=C/c1cc(O)c(O)c([N+](=O)[O-])c1 | 107% (inactive)
Nc1nc(NC2CC2)c2ncn([C@H]3C=C[C@@H](CO)C3)c2n1 | 97% (inactive)
CCCCc1nc(Cl)c(CO)n1Cc1ccc(-c2ccccc2-c2nn[nH]n2)cc1 | 103% (inactive)
N=C(N)Nc1ccc(C(=O)Oc2ccc3cc(C(=N)N)ccc3c2)cc1 | 79.9% (inactive)
O=C(Nc1cccc(-c2n[nH]c3ccc(-c4n[nH]c(C5CCCN5)n4)cc23)c1)C1CC1 (stereo not given) | 62.4% (inactive)
CCN1CCN(Cc2ccc(-c3cc4c(N[C@H](C)c5ccccc5)[nH]cnc-4n3)cc2)CC1 | 97.8% (inactive)
NC(=O)c1ncn([C@@H]2O[C@H](CO)[C@@H](O)[C@H]2O)n1 | 87.9% (inactive)
COc1cccc(-c2ccc(NC(=O)C3=C(C(=O)O)CCC3)c(F)c2)c1 | 76.1% (inactive)
CCC(C)n1ncn(-c2ccc(N3CCN(c4ccc(OCC5COC(Cn6cncn6)(c6ccc(Cl)cc6Cl)O5)cc4)CC3)cc2)c1=O (stereo not given) | 5.47% (active)
Cc1ccc(C(=O)Nc2ccc(CN3CCN(C)CC3)c(C(F)(F)F)c2)cc1C#Cc1cnc2cccnn12 | 16.4% (active)
C/C=C/C[C@@H](C)[C@@H](O)[C@H]1C(=O)N[C@@H](CC)C(=O)N(C)CC(=O)N(C)[C@@H](CC(C)C)C(=O)N[C@@H](C(C)C)C(=O)N(C)[C@@H](CC(C)C)C(=O)N[C@@H](C)C(=O)N[C@H](C)C(=O)N(C)[C@H](CC(C)C)C(=O)N(C)[C@@H](CC(C)C)C(=O)N(C)[C@@H](C(C)C)C(=O)N1C | 79% (inactive)
C[C@@H]1[C@@H](NC(=O)c2cn3cc(Cl)ccc3n2)C[C@H]2C[C@@H]1C2(C)C | 69.5% (inactive)
OC[C@H]1NC[C@H](O)[C@@H](O)[C@H]1O | 101% (inactive)
Cn1nc(-c2cccc(C#N)c2)c2cc(-c3n[nH]c(C4CCCN4)n3)ccc21 (stereo not given) | 92.7% (inactive)
COc1ccc2c(c1)c(CC(=O)O)c(C)n2C(=O)c1ccc(Cl)cc1 | 79.7% (inactive)
Cc1cccc2c1N(C(=O)c1cc(Br)nn1-c1ncccc1Cl)CN(C(C)C)C2=O | 91.9% (inactive)
CN(C)CCN1CCCN(c2ccnc3ccsc23)CC1 | 76% (inactive)
O=C1CN(C(=O)CCC2CCCC2)C(c2ccc(F)cc2)c2cc(Cl)ccc2N1 (stereo not given) | 69.6% (inactive)
CC(Nc1ccc2c(c1)OCCCO2)C(=O)Nc1cc(C(F)(F)F)ccc1N1CCOCC1 (stereo not given) | 97.8% (inactive)

Same assay, conditions: 100 µM

SMILES | growth
O=C(NCCN1CCCC1)c1ccc(Nc2nccc(-c3ccc(Cl)cc3)n2)cc1 | 5.82% (active)
CCN(CC)C(=O)/C(C#N)=C/c1cc(O)c(O)c([N+](=O)[O-])c1 | 91.8% (inactive)
Nc1nc(NC2CC2)c2ncn([C@H]3C=C[C@@H](CO)C3)c2n1 | 83.8% (inactive)
CCCCc1nc(Cl)c(CO)n1Cc1ccc(-c2ccccc2-c2nn[nH]n2)cc1 | 88.8% (inactive)
N=C(N)Nc1ccc(C(=O)Oc2ccc3cc(C(=N)N)ccc3c2)cc1 | 72.3% (inactive)
O=C(Nc1cccc(-c2n[nH]c3ccc(-c4n[nH]c(C5CCCN5)n4)cc23)c1)C1CC1 (stereo not given) | 36.4% (inactive)
CCN1CCN(Cc2ccc(-c3cc4c(N[C@H](C)c5ccccc5)[nH]cnc-4n3)cc2)CC1 | 46.8% (inactive)
NC(=O)c1ncn([C@@H]2O[C@H](CO)[C@@H](O)[C@H]2O)n1 | 87.6% (inactive)
COc1cccc(-c2ccc(NC(=O)C3=C(C(=O)O)CCC3)c(F)c2)c1 | 91.5% (inactive)
CCC(C)n1ncn(-c2ccc(N3CCN(c4ccc(OCC5COC(Cn6cncn6)(c6ccc(Cl)cc6Cl)O5)cc4)CC3)cc2)c1=O (stereo not given) | 4.46% (active)
Cc1ccc(C(=O)Nc2ccc(CN3CCN(C)CC3)c(C(F)(F)F)c2)cc1C#Cc1cnc2cccnn12 | 10.5% (active)
C/C=C/C[C@@H](C)[C@@H](O)[C@H]1C(=O)N[C@@H](CC)C(=O)N(C)CC(=O)N(C)[C@@H](CC(C)C)C(=O)N[C@@H](C(C)C)C(=O)N(C)[C@@H](CC(C)C)C(=O)N[C@@H](C)C(=O)N[C@H](C)C(=O)N(C)[C@H](CC(C)C)C(=O)N(C)[C@@H](CC(C)C)C(=O)N(C)[C@@H](C(C)C)C(=O)N1C | 68.9% (inactive)
C[C@@H]1[C@@H](NC(=O)c2cn3cc(Cl)ccc3n2)C[C@H]2C[C@@H]1C2(C)C | 7.3% (active)
OC[C@H]1NC[C@H](O)[C@@H](O)[C@H]1O | 91.1% (inactive)
Cn1nc(-c2cccc(C#N)c2)c2cc(-c3n[nH]c(C4CCCN4)n3)ccc21 (stereo not given) | 74.9% (inactive)
COc1ccc2c(c1)c(CC(=O)O)c(C)n2C(=O)c1ccc(Cl)cc1 | 80.8% (inactive)
Cc1cccc2c1N(C(=O)c1cc(Br)nn1-c1ncccc1Cl)CN(C(C)C)C2=O | 153% (inactive)
CN(C)CCN1CCCN(c2ccnc3ccsc23)CC1 | 79.5% (inactive)
O=C1CN(C(=O)CCC2CCCC2)C(c2ccc(F)cc2)c2cc(Cl)ccc2N1 (stereo not given) | 94.9% (inactive)
CC(Nc1ccc2c(c1)OCCCO2)C(=O)Nc1cc(C(F)(F)F)ccc1N1CCOCC1 (stereo not given) | 125% (inactive)
